A selection: hits, their analogues and other compounds. The true share with any hit is near 15%.
Sm TGR inh: blocks Schistosoma mansoni thioredoxin glutathione reductase; Q962Y6; purified TGR, DTNB reduction, TNB absorbance 405 nm; Potency, µM (titrated, usually from 114 µM), for inactives: at the highest dose activity change, negative = inhibition, actives largely listed as inhibitors; hit rate 3% among 360,000; AID 485364; also: potency is read from the fitted curve at half-maximal effect; % is scaled to controls: 0 for no effect and ±100 for the full control effect; nearly all actives have a fitted effect of over 60% in size
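Kinetic colorimetric format: TGR-catalysed, NADPH-driven DTNB reduction monitored via TNB absorbance. Enzyme dispensed at 20 nM; compound exposure 15 min at room temperature before reaction start.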
SARS PLpro yeast: inhibitors of SARS-CoV papain-like protease in yeast. Potency, µM (top dose mostly 32.9 µM), without a hit: top-dose activity, positive = growth rescue, most hits filed as activators. hit rate 0.19% among 330,000. S. cerevisiae expressing SARS-CoV PLpro, growth rescue; calls by dose curve; also: potency is read from the fitted curve at half-maximal effect; 0% is about no effect; nearly all actives have a fitted effect of over 55% in size
Pf growth 96h: P. falciparum growth inhibition at 96 hours | P. falciparum luciferase reporter growth, 96 h | Potency, µM (top dose mostly 28.7 µM), without a hit: at the top dose activity change, negative = inhibition, most hits filed as inhibitors | hit rate 6.9% among 320,000; also: potency is read from the fitted curve at half-maximal effect; % is scaled to controls: 0 for no effect and ±100 for the full control effect
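96 h incubation, 37 C, 5% CO2, of luciferase-reporter P. falciparum-infected RBCs (2% hematocrit, 0.05% parasitemia final) with test compounds; endpoint luminescence.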
HCMV antiviral: inhibitors of human cytomegalovirus. HFF cells, HCMV-luciferase reporter, 72 h; stronger effect = lower value. activity change, negative = inhibition, % at 57.5 µM. hit rate 4.5% among 410,000. AID 1259415; in the data active = activity change below about -60%; inconclusive = no clear call, values can overlap the other calls; inactive = above about -39%; also: % is scaled to controls: 0 for no effect and ±100 for the full control effect
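Luciferase read-out from HCMV-luciferase-infected HFFs (MOI 1 PFU/cell) 72 h post infection at 37C; compounds added after 16 h cell attachment; activity normalized between buffer-only basal and Salinomycin (10uM) inhibitor controls.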
HCV inh: inhibitors of hepatitis C virus infection. Potency, µM (doses to about 41.8 µM), without a hit: at the top dose activity change, negative = inhibition, hits mostly inhibitors. AID 651820. hit rate 3.4% among 340,000. Huh7.5.1 HCVcc-Cre infection, luciferase reporter, 44 h; also: potency is read from the fitted curve at half-maximal effect; % is scaled to controls: 0 for no effect and ±100 for the full control effect
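Luciferase read-out (15 sec integration) after a 15 min room-temperature substrate step quantifies HCVcc-Cre infection. Cells, 1,000 per well, had compound added 4 h post-plating, then virus at ~0.5 moi, and were cultured 44 h.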
Pf growth 48h: inhibits P. falciparum growth in the first generation, 48 h. P. falciparum luciferase growth in erythrocytes, 48 h. Potency, µM (series often up to 28.7 µM), for inactives: top-dose activity change, negative = inhibition, hits mostly inhibitors. hit rate 5.9% among 310,000. AID 504832; also: potency is read from the fitted curve at half-maximal effect; % is scaled to controls: 0 for no effect and ±100 for the full control effect
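Firefly luciferase activity from engineered P. falciparum reports growth; inhibitors lower the luminescent signal. Cultures contained 2% hematocrit erythrocytes at 0.1% final parasitemia.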
* hit, by the source's call; ? = inconclusive; nt = no result shown. Unless noted, calls follow the shape of the dose curve; as a rule, active = well fitted curve in the direction sought with a large enough effect; inconclusive = small, poorly fitted or top-dose-only effect, or another doubt; inactive = no such curve, though single readings can be large; an effect the other way counts as inactive or inconclusive.

SMILES	Sm TGR inh	SARS PLpro yeast	Pf growth 96h	HCMV antiviral	HCV inh	Pf growth 48h
CCCN(CC(=O)Nc1ccccc1C)C(=O)CC(NC(=O)c1ccccc1)c1ccccc1 (stereo unspecified)	6%	6%	?	-14	-27%	?
COc1cc2c[n+](C)c3c4ccccc4ccc3c2cc1OC	nt	nt	nt	-82*	1%	nt
Cc1ccc(C2c3[nH]c4ccccc4c3C[C@H]3C(=O)N(c4ccccc4C(=O)N4CCC(C(=O)O)CC4)C(=O)N23)cc1 (stereo partly specified)	-18%	-5%	5.9µM*	2	11%	12µM*
COc1ccc(NC(=O)c2ccccc2[N+](=O)[O-])cc1	5%	-1%	?	?	26%	33%
CC(C)CN1CCC(CN2C(=S)NC[C@@H]2Cc2ccccc2)CC1	nt	nt	nt	-18	nt	nt
O=S(=O)([N-]c1nc2ccccc2nc1-n1cc[n+](Cc2ccccc2)c1)c1ccccc1	?	-1%	-6%	102	-5%	-25%
COc1cc(OC)cc(C(=O)NCC(=O)OCC(=O)N2c3ccccc3NC(=O)C2(C)C)c1	-2%	-4%	35%	-98*	19%	18%
COc1ccc(-n2c(=O)c3ccc(C(=O)NCc4ccc(C)cc4)cc3n(CC(=O)Nc3cccc(F)c3)c2=O)cc1	9%	nt	nt	4	nt	nt
COc1ccc(CCNc2nc(SCc3ccc(Cl)cc3)nc3ccccc23)cc1OC	3%	nt	nt	-25	nt	nt
O=C(Nc1ccc2c(c1)OCCO2)c1[nH]c(C(F)(F)F)nc1-c1ccccc1	nt	nt	nt	-74*	nt	nt
CCn1c(SCc2nnc(-c3ccccc3)o2)nc2c1c(=O)n(C)c(=O)n2C	7%	7%	6.6µM*	nt	5%	9%
C=CCOC(=O)C1=C[C@H](c2cn(C(C)=O)c3ccccc23)C[C@H](OCCCCO)O1	?	-1%	9%	1	-4%	?
C=CCC(Nc1ccccc1)C12C=CC(O1)C(C(=O)OC)=C2C(=O)OC (stereo unspecified)	6.3µM*	-37%	401%	125	-14%	?
CCCCCCCCC(c1nc2ccccc2[nH]1)N1CCN=C1c1cc2ccccc2[nH]1 (stereo unspecified)	nt	nt	nt	-103*	nt	nt
CCOC(=O)c1ccc(Oc2cn[nH]c2-c2ccc(OCC(=O)NN)cc2O)cc1	5%	-1%	?	-23	-24%	?
CCn1cc([N+](=O)[O-])c(C(=O)Nc2ccn(Cc3ccccc3)n2)n1	-1%	-4%	21%	-74*	3%	16%
COc1ccc(-n2nc(C(=O)NCC(=O)N3CCCC3)c3ccccc3c2=O)cc1Cl	6%	1%	?	?	12%	0%
O=C(NCc1ccco1)c1nn2c(C(F)(F)F)cc(-c3cccs3)nc2c1Br	32µM*	-5%	nt	-14	?	?
Cc1nc2ccccc2n1Cc1ccccc1	1%	1%	?	-36	?	-1%
O=C1CN(S(=O)(=O)c2ccc([N+](=O)[O-])cc2)CC(=O)N1	?	2%	12µM*	0	-3%	41%
O=C(c1sc2ccccc2c1Cl)N(Cc1ccco1)C1CCS(=O)(=O)C1 (stereo unspecified)	32µM*	12%	71%	-7	7%	-8%
CC(C)COC(=O)N1CCCC1C(=O)O (stereo unspecified)	-15%	6%	?	7	3.2µM*	0%
COc1ccccc1CC(=O)O/N=C(\N)Cc1cccc2ccccc12	10%	-45%	?	-31	-13%	5.9µM*
Cc1ccc(/C=N\NC(=O)c2ccc3c(c2)OCO3)o1	0%	-2%	1.3µM*	36	8%	66%
Cc1ccc([N+](=O)[O-])cc1N=C(c1cccc([N+](=O)[O-])c1)N1CCOCC1	-18%	4%	?	27	0%	?
Cc1ccccc1OCC(O)CN1CCN(C)CC1 (stereo unspecified)	1%	2%	26%	-26	14%	10%
Cc1ccc(Cl)cc1N1CCN(S(=O)(=O)c2ccc3oc(=O)c4ncn(C)c4c3c2)CC1	25%	nt	nt	11	nt	nt
CC1=C(C(=O)NC2CCCc3c2cnn3-c2ccc(F)cc2F)OCCO1 (stereo unspecified)	-4%	-4%	19%	?	?	8%
O=C1c2ccccc2-c2onc3ccc(NCCCn4ccnc4)c1c23	20µM*	-9%	13µM*	nt	13µM*	nt
CCC(=NCc1ccc(Cl)c(Cl)c1)c1nc(-c2ccco2)oc1O	-3%	-40%	12µM*	-35	-28%	?

Screening results deposited in PubChem by National Center for Advancing Translational Sciences (NCATS).
